Experimental data published in PubChem BioAssay.

Assay: small-molecule binders of probe aInhba, primary screen, biochemical, small-molecule microarray, 635/667 nm fluorescence (AID 1148);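 note: score merges 667nm spot fluorescence with signal-to-noise for antibody binding to printed compounds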
Settings: higher = more signal

SMILES | composite z-score
C=CCC(OC(C)=O)[C@@H]1[C@@H](N(Cc2cc3ccccc3o2)C(=O)c2ccc(-c3ccccc3)cc2)c2cc(OCCCO)ccc2N1C(=O)Cc1ccc(OC)cc1 (stereo not given in full) | -0.0736
COCC(=C=CC[C@@H](O)c1ccc(OCCO)cc1)CCO | -0.0762
CC(C)(C)OC(=O)CC[C@]12N=C(c3ccc(OCCCO)cc3)O[C@H]1c1ccccc1N(Cc1ccccc1)C2=O | 0.225
O=C1OCCC/C=C\[C@H]2OC34C=CCN(c5ccc6ccccc6c5)C(=O)[C@H]3N(CCCO)C(=O)[C@@H]4C12 (stereo not given in full) | -0.21
C=C/C=C/[C@@H]1C(=C)CN([C@@H](Cc2ccccc2)C(=O)OC)[C@H]1[C@@H](O)Cc1ccccc1 | -0.0418
O=C1NC(=O)C2C1C=CC(C(O)c1ccccn1)N2Nc1ccc(Cl)cc1Cl (stereo not given) | -0.101
CC(C)C[C@@H]1NC(=O)CNC(=O)[C@@]23C(=O)N[C@@H](Cc4ccccc4)C2[C@H](C)[C@@]2(C)O[C@H]2C3/C=C/C/C=C\CNC1=O (stereo not given in full) | -0.0494
CCOC(=O)C1=C[C@@H](c2ccccc2)N(S(=O)(=O)c2ccc(C)cc2)[C@H]1c1ccccc1 | 0.0925
[N-]=[N+]=NCc1ccccc1C[C@]1(C(=O)N2CCOCC2)COC(c2ccc(OCCCO)cc2)=N1 | 0.0888
COCCOC(=O)N1C(=O)[C@@]2(c3cc(C#Cc4ccc(OC)cc4)ccc31)[C@H](C(=O)NC[C@H](O)c1ccccc1)[C@H]1C(=O)O[C@H](c3ccccc3)[C@H](c3ccccc3)N1[C@@H]2c1ccc(OCCO)cc1 | 0.0184
COCCOC(=O)N1C(=O)[C@@]2(c3cc(C#CCC(C(=O)OC)C(=O)OC)ccc31)[C@H](c1ccc(OCCO)cc1)N1[C@H](c3ccccc3)[C@H](c3ccccc3)OC(=O)[C@H]1[C@@H]2C(=O)Nc1nc2ccccc2s1 | -0.101
COCCOC(=O)N1C(=O)[C@@]2(c3cc(C#CCNC(N)=O)ccc31)[C@H](c1ccc(O)cc1)N1[C@H](c3ccccc3)[C@H](c3ccccc3)OC(=O)[C@H]1[C@@H]2C(=O)N1CCN(c2ncccn2)CC1 | -0.0898
COc1cc(C(O)C2C=CC3C(=O)N(Cc4ccccc4)C(=O)C3N2n2cnnc2)cc(OC)c1OC (stereo not given) | 0.255
CCCCC=C[C@@H](NC(=O)c1ccccc1)c1ccccc1 | 0.162
COc1ccc([Si](C)(C)[C@@H]2[C@@H](CC(=O)N3Cc4ccccc4C[C@H]3CO)O[C@]3(C(=O)N(c4ccccc4)c4ccccc43)[C@H]2C)cc1 | 0.128
CCOC(=O)C1=CCC(c2ccccc2)N(S(=O)(=O)c2ccc([N+](=O)[O-])cc2)C1 (stereo not given) | -0.128
[N-]=[N+]=NCc1ccccc1[C@@H]1OC(c2ccc(OCCCO)cc2)=N[C@]1(Cc1ccccc1N=[N+]=[N-])C(=O)N1CCCCC1 | 0.329
C=CCN1C(=O)[C@]2(O[C@H](CCO)[C@@H]([Si](C)(C)c3ccc(OC)cc3)[C@@H]2C)c2cc(N3C(=O)COc4ccccc43)ccc21 | -0.0245

SMILES | composite z-score
COCCCNC(=O)[C@@]1(c2ccc([N+](=O)[O-])cc2)CC(=O)N(CC23CC4CC(CC(C4)C2)C3)[C@@H]1c1ccc(CO)cc1I | 0.0906
CC(C)OC(=O)CC(=O)CC(O)c1ccc([N+](=O)[O-])cc1 (stereo not given) | -0.0044
CCOC(=O)C1=CCC(c2ccco2)N(S(=O)(=O)c2ccc(C)cc2)C1 (stereo not given) | 0.0841
[N-]=[N+]=Nc1ccccc1[C@@H]1OC(c2ccc(OCCCO)cc2)=N[C@]1(Cc1ccccc1)C(=O)NCc1ccccc1 | 0.38
[N-]=[N+]=NCc1ccccc1C[C@@]1(C(=O)N2CCCCC2)N=C(c2ccc(OCCCO)cc2)O[C@@H]1c1ccccc1CN=[N+]=[N-] | 0.153
O=C1C2C=CC(C(O)c3ccc(I)cc3)N(Nc3ccccc3)C2C(=O)N1c1ccccc1 (stereo not given) | 0.151
CC(C)C(=C=CC[C@@H](O)c1cccc(OCCO)c1)C[C@@H](O)c1ccccn1 | -0.13
COC(=O)[C@@]1(Cc2ccccc2CN=[N+]=[N-])N=C(c2ccc(OCCCO)cc2)O[C@H]1c1ccccc1 | 0.412
CCOC(=O)C[C@H]1[C@H](OC(=O)c2cc3ccccc3oc2=O)[C@@H](NC(=O)c2ccc3ccccc3c2)c2cc(OCCCO)ccc2N1C(=O)Cc1ccc(OC)cc1 | -0.231
COC(=O)[C@@]1(Cc2ccc(OC)cc2)[C@H]2c3cc(C(=O)N4CCCC4)n(Cc4cc(C)n(C)n4)c3C[C@H]2CN1C(=O)c1ccccc1 | 0.605
C=C(CCCC)C(=O)CC[C@H](OC(C)=O)c1ccc(OCCO)cc1 | -0.308
COc1ccc(C(=O)Nc2cccc(CN3C(=O)[C@]4(O[C@H](CCn5cc([C@H](O)c6ccccc6)nn5)[C@@H]([Si](C)(C)c5ccc(OC)cc5)[C@@H]4C)c4ccccc43)c2)cc1 | -0.183
COCCOC(=O)N1C(=O)[C@@]2(c3cc(C#CC4=CCCCC4)ccc31)[C@H](C(=O)N1CCCCCCC1)[C@H]1C(=O)O[C@H](c3ccccc3)[C@H](c3ccccc3)N1[C@@H]2c1ccc(OCCO)cc1 | 0.515
C=C(CCCC)/C(=C/C[C@H](OC(C)=O)c1ccc(OCCO)cc1)c1cc(C(=O)OC)ccc1OC | 0.0363
COc1ccc([Si](C)(C)[C@H]2[C@H](CC(=O)N3CCC[C@H]3CO)O[C@@]3(C(=O)N(Cc4ccc(N5CCC5=O)cc4)c4ccccc43)[C@@H]2C)cc1 | -0.0523
[N-]=[N+]=NCc1ccccc1[C@@H]1OC(c2ccc(OCCCO)cc2)=N[C@]1(Cc1ccccc1N=[N+]=[N-])C(=O)NCCN1CCOCC1 | 0.102
O=C1C[C@@](C(=O)NCC(F)(F)F)(c2ccc([N+](=O)[O-])cc2)[C@@H](c2ccc(CO)cc2)N1CC12CC3CC(CC(C3)C1)C2 | 0.216
